Among all 410,000 compounds or so, about 850 (0.21%) were called active. Another 2% or so got no clear call; they are omitted. The call rests on the fitted dose curve; in most records, active means well fitted inhibition curve with a large enough effect; inconclusive means small, poorly fitted or top-dose-only effect, or another doubt; inactive means no such curve, though single readings can be large or run the other way. Only a selection was taken, and actives are over-represented in it overall.
What follows are compounds tested against Glutaminase kidney isoform, mitochondrial (Homo sapiens) (UniProt O94925) (assay: qHTS for Inhibitors of Glutaminase (GLS)). Conditions: GLS enzymatic activity, qHTS titration; series mostly up to 99.4 µM; activity change, negative = inhibition: at the top concentration.
Chain of Glutaminase kidney isoform, mitochondrial (Homo sapiens) (O94925 whole entry, looked up, canonical isoform): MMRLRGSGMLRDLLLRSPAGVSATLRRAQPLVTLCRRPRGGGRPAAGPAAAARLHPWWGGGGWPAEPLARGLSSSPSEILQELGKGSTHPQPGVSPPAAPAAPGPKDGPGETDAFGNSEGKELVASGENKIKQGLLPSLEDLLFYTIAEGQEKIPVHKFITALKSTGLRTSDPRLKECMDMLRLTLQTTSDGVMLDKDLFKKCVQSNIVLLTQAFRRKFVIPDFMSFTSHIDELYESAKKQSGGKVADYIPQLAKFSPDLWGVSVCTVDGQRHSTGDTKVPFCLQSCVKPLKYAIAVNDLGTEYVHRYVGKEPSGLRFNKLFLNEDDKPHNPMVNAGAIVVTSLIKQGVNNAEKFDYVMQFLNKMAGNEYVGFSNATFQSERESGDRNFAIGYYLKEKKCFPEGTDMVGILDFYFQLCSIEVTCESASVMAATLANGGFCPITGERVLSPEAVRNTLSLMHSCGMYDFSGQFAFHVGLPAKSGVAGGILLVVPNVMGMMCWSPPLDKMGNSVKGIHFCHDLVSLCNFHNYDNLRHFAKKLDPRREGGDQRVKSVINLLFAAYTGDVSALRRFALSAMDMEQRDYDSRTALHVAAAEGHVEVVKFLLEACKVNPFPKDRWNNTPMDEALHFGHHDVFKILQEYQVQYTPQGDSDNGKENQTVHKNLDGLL
From the text: Glutaminase (GLS) catalyzes the hydrolysis of glutamine into glutamate and ammonia. It plays a critical role in glutaminolysis, which is an important energy source for proliferating cells. It was shown that c-Myc, an oncogenic transcription factor known to regulate microRNAs and to stimulate cell proliferation, increases glutamine metabolism by stimulating the expression of GLS via direct suppression of miR23a and miR23b.
GLS is also thought to play a pathogenic role on HAD using a human HIV-1 infected macrophage system. […] GLS inhibition limits glutamate release and provides neuroprotection against HIV-1 infected macrophages.
The overall goal of this project is to identify small molecule inhibitors of GLS through quantitative high throughput screening (qHTS) of the MLSMR. A validated potent and selective inhibitor can be used as a tool molecule to further study the pharmacology of its target as well as explore its potential therapeutic application in cancer and inflammatory neurological disorders, such as HIV1-associated dementia (HAD) and multiple sclerosis.
NIH Chemical Genomics Center [NCGC]
NIH Molecular Libraries Probe Centers Network [MLPCN]
Assay Submitter (PI): Barbara S. Slusher, Johns Hopkins University
Three 3 uL of hKGA is dispensed into black well 1536-well plates in 45 mM KH2PO4 (pH 8.2), 0.02% Tween-20. Then 23 nL of compounds are added through pin tool transfer. To this, 1 uL of 1mM L-Glutamine and 1 uL of a solution of L-Glutamateoxidase, HRP, Amplex red are added. Plate is centrifuged for 25 sec before an initial fluorescence read is obtained on the ViewLux, after 30 min of RT incubation, the final read is taken on the ViewLux.
On the % scale 0 is the no-effect control and ±100 the full control effect; potency means the concentration at half of the fitted maximal effect.

| SMILES | Potency | activity change, negative = inhibition |
| --- | --- | --- |
| CC(C)(C)c1ccc(S(=O)(=O)Nc2ccc(O)c(Sc3nc4ccccc4s3)c2)cc1 | – | 31.1% [at 45.5 µM] (inactive) |
| CCC(C)n1c(O)c(/C=N/Nc2nc3c(c(=O)n(C)c(=O)n3C)n2C)c(=O)[nH]c1=S (stereo not given) | 10 µM (active) | – |
| Cc1ncc(CC(=O)n2cc(C(=O)c3cc(Cl)ccc3O)cn2)s1 | – | 38.5% [at 45.5 µM] (inactive) |
| O=P1(N(CCCl)CCCl)NC(OO)CCO1 (stereo not given) | – | 4.17% [at 45.5 µM] (inactive) |
| COc1cc(C[C@H](C)N)c(OC)cc1Br | – | -0.657% (inactive) |
| CC(=O)Oc1ccc2c3c1OC1C(OC(C)=O)C=CC4[C@@H](C2)N(C)CC[C@]314 (stereo not given in full) | – | 5.46% (inactive) |
| CC(C)=CCN1CC[C@@]2(C)c3cc(O)ccc3C[C@H]1[C@@H]2C | – | 29.7% (inactive) |
| CC(C)CC1C(=O)N2CCCC2C2(O)OC(NC(=O)C3CC4c5cccc6[nH]cc(c56)CC4N(C)C3)(C(C)C)C(=O)N12 (stereo not given) | – | 4.2% [at 45.5 µM] (inactive) |
| C[C@]12CCC3[C@@H](CCC4=CC(=O)CC[C@@]43C)C1CCC2OC(=O)CCc1ccccc1 (stereo not given in full) | – | -0.493% (inactive) |
| O=C1NC(=O)N(Cc2ccco2)C(=O)/C1=C\c1ccc(-c2ccc(F)cc2)o1 | 8.91 µM (active) | – |

Source: PubChem BioAssay AID624170 (National Center for Advancing Translational Sciences (NCATS), 2012)
